Calls of active or inactive are those of the source. Rule for the calls: active = hit-call score of the fitted dose curve at least 0.9, where 1 is the maximum; inactive = score below 0.9.
Assay: APR_HepG2_MicrotubuleCSK_1hr: Apredica 1-hour HepG2 Assay for Microtubule CSK Stabilty (AID 2282669)
Details: HepG2 microtubule cytoskeleton imaging, actives raise or lower the signal
Procedure: APR_HepG2_1hr is a cell-based, multiplexed-readout assay that uses HepG2, a human liver cell line, with measurements taken at 1 hour after chemical dosing in a 384-well plate.APR_HepG2_MicrotubuleCSK_1hr is one of 10 assay component(s) measured or calculated from the APR_HepG2_1hr assay. It is designed to make measurements of protein conformation, a form of conformation reporter, as detected with fluorescence intensity signals by HCS Fluorescent Imaging technology.Data from the assay component APR_HepG2_MicrotubuleCSK_1hr was analyzed into 1 assay endpoint. This assay endpoint, APR_HepG2_MicrotubuleCSK_1hr, was analyzed with bidirectional fitting relative to DMSO as the negative control and baseline of activity. Using a type of conformation reporter, measures of protein for gain or loss-of-signal activity can be used to understand the signaling at the cellular-level. Furthermore, this assay endpoint can be referred to as a primary readout, because this assay has produced multiple assay endpoints where this one serves a signaling function. To generalize the intended target to other relatable targets, this assay endpoint is annotated to the cell morphology intended target family, where the subfamily is cell conformation.
Cells were treated with dimethyl sulfoxide (DMSO) as a solvent control at a final concentration of 0.5% v/v or with compounds in DMSO with a resulting final DMSO concentration of 0.5% v/v. Compound treatment was done at concentrations of 0.39, 0.78, 1.56, 3.12, 6.24, 12.5, 25, 50, 100, and 200 uM in duplicate on each plate. Cells were treated with compounds for 1, 24, or 72 hr. Carbonyl […] m-chloro-phenylhydrazone (CCCP) and taxol were used as positive controls for mitochondrial function and cytoskeletal stability, respectively; DMSO served as the negative control for this experiment. Cells were fixed by the direct addition of 50 uL formaldehyde in Hank's Balanced Salt Solution (HBSS) to a final concentration of 3.7%. After incubation in the fixation medium for 30 min at room temperature (293-298 K), cells were rinsed twice with HBSS and treated with cell permeabilization buffer (16 uL of 0.5% Triton X-100) for 10 min at room temperature (293-298 K) before labeling. For mitochondrial membrane potential and mitochondrial measurements, pre-fixed cells were incubated with 50 uL of MitoTracker Red CMXRos (Invitrogen) at a concentration of 250 nM for 30 min before fixation. In the remaining cases, post-fixed cells were labeled by incubation with a multiplexed mixture of primary antibodies in HBSS for 60 min at room temperature (293-298 K) to detect immunoreactivity of c-Jun (1:500), phospho-histone H3 (1:100), phospho-histone H2A.x (1:200), p53 (1:400), alpha-tubulin (1:200) and Hoechst 33342 (2 ug/mL). Cells were labeled for multiplexed imaging on two separate plates: a) Hoechst 33342, MitoTracker Red, phospho-histone H3, and alpha-tubulin, and b) Hoechst 33342, phospho-histone H2A.x, and c-Jun. A final rinse with HBSS (50 uL) was performed before analysis. The primary and secondary antibodies for the proteins were phospho-histone H3 (rabbit anti-phospho-histone H3 and FITC-donkey anti-rabbit IgG), phospho-histone H2A.x (mouse anti-phospho-histone H2A.x and FITC-donkey anti-mouse IgG), c-Jun (rabbit anti-phospho-c-Jun and Cy3-donkey anti-rabbit IgG), p53 (sheep anti-p53 and Cy5-donkey anti-sheep IgG), alpha-tubulin (mouse anti-alpha-tubulin and Cy5-donkey anti-mouse IgG). These antibodies are available as the CellCiphr HepG2 assay kit (Millipore).Digital images of each well were captured using a Cellomics ArrayScan VTI (Thermo Scientific Cellomics) (0.8 NA objective, 0.63x optical coupler, and XF-93 filter set) at 20x magnification. The images were acquired using the autofocus feature of the ArrayScan instrument, which entails the following steps. First, the camera focuses on channel 1 (Hoechst 33342), where nuclei are identified. Second, a Z offset of 1 um is used for capturing mitochondria (MitoTracker Red). […]
With `CSC(=O)c1cccc2nnsc12` the outcome was “inactive”.
With `CCCN(CCC)c1c([N+](=O)[O-])cc(C(F)(F)F)c(N)c1[N+](=O)[O-]` the outcome was “inactive”.
For `CC(C)(c1ccc(O)cc1)c1ccc(O)cc1`, the outcome was “inactive”.
With `CCOC(=O)[C@H](C)Oc1ccc(Oc2nc3ccc(Cl)cc3o2)cc1` the outcome was “inactive”.
For `c1ccc2[nH]c(-c3cscn3)nc2c1`, the outcome was “inactive”.
In the case of `CCOC(=O)C(C)Oc1ccc(Oc2cnc3cc(Cl)ccc3n2)cc1` (stereo not given), the outcome is reported as “inactive”.
For `CCCCC(CC)CN1C(=O)C2C3C=CC(C3)C2C1=O` (stereo not given), the outcome was “inactive”.
With `CCOC(=O)NCCOc1ccc(Oc2ccccc2)cc1` the outcome was “inactive”.
With `c1ccc(Nc2ccccc2)cc1` the outcome was “inactive”.
For `COc1nc(C)nc(NC(=O)NS(=O)(=O)c2ccccc2OCCCl)n1`, the outcome was “inactive”.
In the case of `C#CCOC(=O)[C@@H](C)Oc1ccc(Oc2ncc(Cl)cc2F)cc1`, the outcome is reported as “inactive”.
With `CCC(C)OC(=O)N1CCCCC1CCO` (stereo not given) the outcome was “inactive”.
With `CCCCC(CC)COC(=O)c1ccccc1C(=O)O` (stereo not given) the outcome was “inactive”.
With `N#CSCSc1nc2ccccc2s1` the outcome was “inactive”.
In the case of `CC(C)(C)[C@@H](O)[C@@H](Cc1ccc(Cl)cc1)n1cncn1`, the outcome is reported as “inactive”.
For `CCCCOCCOCCOCc1cc2c(cc1CCC)OCO2`, the outcome was “inactive”.
With `COCCO` the outcome was “inactive”.
For `S=C([S-])NCCNC(=S)[S-].[Mn+2]`, the outcome was “inactive”.
In the case of `CCCOC(=O)NCCCN(C)C`, the outcome is reported as “inactive”.
For `CC1(C)C(C=C(Cl)Cl)C1C(=O)OCc1cccc(Oc2ccccc2)c1` (stereo not given), the outcome was “inactive”.
In the case of `COc1c(Cl)ccc(Cl)c1C(=O)O`, the outcome is reported as “inactive”.
For `CN(C)C(=O)Nc1ccc(Cl)c(Cl)c1`, the outcome was “inactive”.
With `CCCCOC(=O)[C@@H](C)Oc1ccc(Oc2ccc(C(F)(F)F)cn2)cc1` the outcome was “inactive”.
In the case of `COC(=O)c1ccccc1S(=O)(=O)NC(=O)Nc1nc(OC(F)F)cc(OC(F)F)n1`, the outcome is reported as “inactive”.
With `OB(O)O` the outcome was “inactive”.
With `O=C(O)C1(C(=O)Nc2ccc(Cl)cc2Cl)CC1` the outcome was “inactive”.
With `COC(=O)c1ccc(I)cc1S(=O)(=O)NC(=O)Nc1nc(C)nc(OC)n1` the outcome was “inactive”.
In the case of `CCN(Cc1c(F)cccc1Cl)c1c([N+](=O)[O-])cc(C(F)(F)F)cc1[N+](=O)[O-]`, the outcome is reported as “inactive”.
For `COC(=O)c1cccc(C)c1S(=O)(=O)NC(=O)Nc1nc(OCC(F)(F)F)nc(N(C)C)n1`, the outcome was “inactive”.
In the case of `CCNc1nc(N)nc(Cl)n1`, the outcome is reported as “inactive”.
For `COC(=O)c1ccc(CNS(C)(=O)=O)cc1S(=O)(=O)NC(=O)Nc1nc(OC)cc(OC)n1`, the outcome was “inactive”.
For `CCCCCCC(C)OC(=O)COc1nc(F)c(Cl)c(N)c1Cl` (stereo not given), the outcome was “inactive”.
In the case of `Cc1nn(C)c(Oc2ccccc2)c1C=NOCc1ccc(C(=O)OC(C)(C)C)cc1`, the outcome is reported as “inactive”.
For `O=C(Nc1ccc([N+](=O)[O-])cc1Cl)c1cc(Cl)ccc1O`, the outcome was “inactive”.
In the case of `CCCCCOC(=O)COc1cc(N2C(=O)C3=C(CCCC3)C2=O)c(F)cc1Cl`, the outcome is reported as “inactive”.
With `CCN(CC)C(=O)c1cccc(C)c1` the outcome was “inactive”.
In the case of `CCOC(=O)COc1cc(-n2ncc(C(F)(F)F)c(C)c2=O)c(F)cc1Cl`, the outcome is reported as “inactive”.
With `C=CCOC(Cn1ccnc1)c1ccc(Cl)cc1Cl` (stereo not given) the outcome was “inactive”.
In the case of `CCC(O)=C1C(=O)CC(C(=O)O)CC1=O` (stereo not given), the outcome is reported as “inactive”.
With `COC(=O)c1c(Cl)nn(C)c1S(=O)(=O)NC(=O)Nc1nc(OC)cc(OC)n1` the outcome was “inactive”.
